Data on 40 molecules can be found in PubChem BioAssay (EPA / NIEHS).

The source made the active and inactive calls. Rule for the calls: active = hit-call score of the fitted dose curve at least 0.9, where 1 is the maximum; inactive = score below 0.9.

Read-out in the test: Cytochrome P450 4A22 (Homo sapiens) (UniProt Q5TCH4)
The experiment in a line: LTEA_HepaRG_CYP4A22: Life Technologies and Expression Analysis (LTEA) Assay for Cytochrome P450 4A22 (CYP4A22) using HepaRG (AID 2283495). Particulars: mRNA level, 48 h; actives raise or lower the signal. On the procedure:
LTEA_HepaRG is a cell based, multiplexed-readout assay that uses HepaRG, a human liver cell line, with measurements taken at 48 hours after chemical dosing on a 96-well plate.LTEA_HepaRG_CYP4A22 is one of 102 assay component(s) measured in the LTEA HepaRG cell culture assay. It is a marker of NR mediated metabolism.Data from the assay component LTEA_HepaRG_CYP4A22 was analyzed into 1 endpoint. This assay endpoint, LTEA_HepaRG_CYP4A22, was analyzed with bidirectional fitting relative to DMSO as the negative control and baseline of activity. Using a type of inducible reporter, measures of mRNA induction for gain or loss-of-signal activity can be used to understand regulation of transcription factor activity. To generalize the intended target to other relatable targets, this assay endpoint is annotated to the cyp intended target family, where the subfamily is xenobiotic metabolism.
A total of 1060 chemcials from the ToxCast library were tested in eight-point concentration-response experiments. Cell culture and cytotoxicity assays were conducted at Thermo Fisher Scientific's Custom Services facility (Madison, WI). A single lot of human HepaRG cells (Thermo Fisher Scientific, Frederick, MD) was used for the cell culture experiments. 96-well format collagen type I coated plates of human HepaRG cells were prepared using established methods. Briefly, cryopreserved HepaRG cells were thawed, plated at a density of approximately 100,000 cells/well in HepaRG Thaw, Plate, and General Purpose media (HPRG770, Thermo Fisher Scientific), and incubated for 48 hours. 0.5% DMSO was selected as vehicle control to balance the requisite need of DMSO in HepaRG cultures to maintain differentiation (for example, baseline metabolism, proportions of hepatocytes vs. cholangiocytes), while enabling further hepatic receptor pathway activation (for example, PXR and CAR) in response to chemical exposure. 48 hours after plating, the culture medium was replaced with HepaRG Serum-Free Incudtion Media. Cells were exposed to each test chemical in duplicate and maintained in CO2 incubators for another 48 hours. Chemical plates were thawed to room temperature and 200x concentrations of treatment groups were prepared. 8-point conentration-reponse curves were made with the highest exposure at 100 uM, followed by half-log dilutions, all in 0.5% DMSO. Each test plate contained variouse controls, induction positive controls (1mM phenobarbital), cytotoxicity positive controls ([…] aflatoxin B1), vehicle controls (0.5% DMSO), and total lysis controls (0.5% DMSO). Cell morphology images were taken using an Essen IncuCyte FLR automated microscope, with six 96-well plates imaged in about 24 minutes. Images were captured and exported and JPEG files. Spent culture media was transfered to black-well plates for the LDH assay, and remaining media was sorted at -80 C for later use. Cells were treated with RLT buffer and frozen until shipped for gene expression analysis. Total RNA was isolated from the cell suspension in 75 uL of Buffer RLT (Qiagen, Germantown, MD 20874) by Quintiles/Expression Analysis (Durham, NC) using a custom isolation procedure. Total RNA from each plate well was transferred to a preamplification plate. Fluidigm's 96.96 Dynamic ArrayTM (Fluidigm, Amsterdam, the Netherlands) technology was used for gene expression analyses by quantitative reverse transcription polymerase chain reaction (qRT-PCR, performed by Quintiles/Expression Analysis, Durham, NC)89. Standard TaqManTM Assays (Applied Biosystems/ThermoFisher Scientific, Foster City, CA) were used to assess the expression of 93 genes selected based on their selectivity and sensitivity to important hepatic receptors known to be modulated by environmental chemicals; importance in human hepatocyte functionality; and hepatotoxicity. […]
Consider `O=S(=O)(O)C(F)(F)C(F)(F)C(F)(F)C(F)(F)F`, for which the outcome was inactive.

As to `CCC(C)(c1ccc(O)cc1)c1ccc(O)cc1`, the outcome was inactive.

Regarding `Cc1cc(-c2ccc(N)c(C)c2)ccc1N`, the molecule was classed as inactive.

As a reminder, the AC50 is the midpoint of the concentration-response curve, whichever way the signal moves. Take `Cc1cc2c3c(c1)C(c1ccccc1)=N[C@@H](NC(=O)c1ccncc1)C(=O)N3CC2`: the AC50 is 36 µM (active).

Consider `CO/C=C(/C(=O)OC)c1ccccc1COc1cccc(C(F)(F)F)n1`, for which the AC50 was 5.06 µM (active).

`Cc1cc(O)ccc1Cl`: the call was inactive.

As for `CCCCCCCCOC(=O)c1ccccc1C(=O)OCCCCCCCC`, the outcome was inactive.

As for `CCCCCCOC(=O)c1ccccc1C(=O)OCCCCCC`, the AC50 was 83.9 µM (active).

With `C=CC(N)=O`, the molecule was classed as inactive.

`O=C(O)C(F)(F)C(F)(F)C(F)(F)C(F)(F)C(F)(F)F`: the AC50 was 13.3 µM (active).

For `c1cc2ccc3cccc4ccc(c1)c2c34`, the call was inactive.

As for `CN(C)CCO`, the result was inactive.

Turning to `C[C@]12CCC(=O)C=C1CC[C@@H]1[C@@H]2CC[C@@]2(C)[C@H]1CC[C@]2(C)O`, the AC50 was 69.8 µM (active).

As to `Nc1ccc(-c2ccc(N)cc2)cc1`, the AC50 is 8.3 µM (active).

On to `Cc1ccccc1[N+](=O)[O-]`, for which the molecule was called inactive.

As to `ClC1=C(Cl)[C@]2(Cl)[C@@H]3[C@@H]4C[C@@H]([C@H]5O[C@@H]45)[C@@H]3[C@@]1(Cl)C2(Cl)Cl`, the AC50 was 34.2 µM (active).

For `Clc1ccc(C(Cl)(Cl)Cl)cc1`, the call was inactive.

With `O=C(N[C@H]1CN2CCC1CC2)c1cc2ccoc2cn1`, the molecule was classed as inactive.

Take `N#Cc1ccc(N(CC(N)=O)CC(F)(F)F)cc1C(F)(F)F`: the result was inactive.

As to `CC(c1ccc(O)cc1)(c1ccc(O)cc1)c1ccc(O)cc1`, the outcome was inactive.

Take `O=C(O)C(F)(F)C(F)(F)C(F)(F)C(F)(F)C(F)(F)C(F)(F)C(F)(F)C(F)(F)F`: the AC50 is 90 µM (active).

In the case of `CN(C)c1nc(=O)n(C2CCCCC2)c(=O)n1C`, the call was inactive.

For `CCOP(=S)(OCC)SCSC(C)(C)C`, the call was inactive.

Take `CC#Cc1cc(C)nc(Nc2ccccc2)n1`: the AC50 was 1.05 µM (active).

Turning to `NS(=O)(=O)C(F)(F)C(F)(F)C(F)(F)C(F)(F)C(F)(F)C(F)(F)C(F)(F)C(F)(F)F`, the AC50 was 11.1 µM (active).

As for `ClC(Cl)=C(c1ccc(Cl)cc1)c1ccc(Cl)cc1`, the outcome was inactive.

In the case of `CCCN(CCC)N=O`, the outcome was inactive.

Turning to `CCC(C)(CC)c1cc(NC(=O)c2c(OC)cccc2OC)on1`, the AC50 is 19.5 µM (active).

Consider `C[C@]12CCC(=O)C=C1CC[C@@H]1[C@@H]2CC[C@]2(C)C(=O)CC[C@@H]12`, for which the AC50 is 72.7 µM (active).

`Cc1ccc(O)c(C)c1`: the result was inactive.

As for `CCSC(=O)N(CC)C1CCCCC1`, the outcome was inactive.

As to `O=C(NC(=O)c1cc(F)c(F)cc1Cl)Nc1cc(F)ccc1N1CCC(C(=O)O)CC1`, the AC50 was 7.84 µM (active).

For `ClC1=C(Cl)[C@]2(Cl)[C@@H]3[C@H]4C[C@H]([C@@H]5O[C@H]45)[C@@H]3[C@@]1(Cl)C2(Cl)Cl`, the AC50 was 32.5 µM (active).

`Oc1c(Cl)c(Cl)c(Cl)c(Cl)c1Cl`: the AC50 is 3.87 µM (active).

With `CCC(C)c1cc([N+](=O)[O-])cc([N+](=O)[O-])c1O` (stereo not given), the half-maximal activity concentration (AC50) was 2.35 µM (active).

`O=NN(c1ccccc1)c1ccccc1`: the AC50 is 50 µM (active).

As for `C=CC(=O)NCNC(=O)C=C`, the AC50 was 24.6 µM (active).

Regarding `Cc1ccccc1CO[C@@H]1C[C@@]2(C(C)C)CC[C@]1(C)O2`, the molecule was classed as inactive.

In the case of `CC(C)(O)C(=O)Nc1ccc([N+](=O)[O-])c(C(F)(F)F)c1`, the molecule was called inactive.

With `O=S(=O)(O)C(F)(F)C(F)(F)C(F)(F)C(F)(F)C(F)(F)C(F)(F)F`, the AC50 is 25.1 µM (active).
